Test [1] in a line: qHTS assay to identify small molecule antagonists of the estrogen related receptor (ERR) signaling pathway from Tox21 library - cell viability counter screen (AID 1224834). Further: nearly all actives have a fitted effect of over 30% in size. Further: potency means the concentration at half of the fitted maximal effect. The procedure, abridged: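 After 17.5 h of compound exposure at 37 C, ERR cells are incubated with CellTiter-Fluor for 30 min and fluorescence intensity serves as the viability measure.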
(qHTS replaces the single test concentration by a dilution series.)

Test [2] concerns the target Luciferin 4-monooxygenase (Photinus pyralis) (UniProt P08659). Briefly: qHTS assay to identify small molecule inhibitors of firefly luciferase (AID 1224835). Further: nearly all actives have a fitted effect of over 25% in size. Further: potency means the concentration at half of the fitted maximal effect. In short, it runs like this: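 Biochemical qHTS: compounds run as interplate titrations against purified firefly enzyme, with D-luciferin and ATP each at its KM concentration. Light output recorded by CCD imaging.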

Test [3] can be described thus: qHTS assay to identify small molecule agonists of the constitutive androstane receptor (CAR) signaling pathway - cell viability counter screen (AID 1224836). Further: nearly all actives have a fitted effect of over 45% in size. Further: potency means the concentration at half of the fitted maximal effect. The procedure, abridged: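 Fluorescence from CellTiter-Fluor indicates live cells after 23 h exposure. The human hepatoma line expresses hCAR and a CYP2B6-2.2kb reporter. Incubation medium contains 0.75 uM PK11195 (final).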

Test [4] is described as follows: qHTS assay to identify small molecule antagonists of the constitutive androstane receptor (CAR) signaling pathway - cell viability counter screen (AID 1224837). Further: nearly all actives have a fitted effect of over 45% in size. Further: potency means the concentration at half of the fitted maximal effect. The procedure, abridged: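 Counter screen run in HepG2-CYP2B6-hCAR cells: 4 hr settle, compound titration (15 concentrations) with 50 nM CITCO, 23 hr at 37 C/5% CO2, CellTiter-Fluor fluorescence.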
Test [5] concerns the target Nuclear receptor subfamily 1 group I member 3 (Homo sapiens) (UniProt Q14994). Briefly: qHTS assay to identify small molecule antagonists of the constitutive androstane receptor (CAR) signaling pathway (AID 1224838).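 Further: HepG2 cells stably expressing hCAR with CYP2B6 luciferase reporter stimulated by CITCO; nearly all actives have a fitted effect of over 40% in size.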 Further: potency means the concentration at half of the fitted maximal effect. In short, it runs like this: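 Cell line: HepG2 double-stable for hCAR and CYP2B6-2.2kb reporter. Agonist: CITCO, 50 nM final. Compounds: 15 concentrations, 24 h, 37 C. Detection: ONE-Glo luminescence.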

Test [6] shares this target. Briefly: qHTS assay to identify small molecule agonists of the constitutive androstane receptor (CAR) signaling pathway (AID 1224839).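 Further: HepG2 cells stably carrying human CAR and a CYP2B6 luciferase reporter; series mostly up to about 92 µM; nearly all actives have a fitted effect of over 15% in size.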 The procedure, abridged:
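Stable hCAR/CYP2B6-2.2kb HepG2 line in DMEM with 10% FBS; compounds (15 concentrations) and 0.75 uM PK11195 final, 24 h at 37 C/5% CO2, then ONE-Glo luminescence after 30 min.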

A short description of test [7]: qHTS assay to identify small molecule antagonists of the estrogen related receptor signaling pathway with the pleiotropic PPARgamma coactivator (PGC) from Tox21 10K library - cell viability counter screen (AID 1224840; active means well fitted cell-killing curve with a large enough effect in the repeat runs, not every such curve was filed as active; further: nearly all actives have a fitted effect of over 40% in size; further: potency means the concentration at half of the fitted maximal effect). In short, it runs like this: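 Following seeding of 2,000 PGC/ERR cells/well and 6 hours' incubation, test compounds were delivered in DMSO. The plates then sat 17.5 hours at 37 C before a fluorogenic live-cell protease reagent (CellTiter-Fluor) was read after 30 min.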

Test [8] in a line: qHTS assay to identify small molecule antagonists of the estrogen related receptor signaling pathway with the pleiotropic PPARgamma coactivator (PGC) from Tox21 10K library (AID 1224841; call rule not given here; further: actives are mostly falling curves and most rising ones were filed inactive; nearly all actives have a fitted effect of over 50% in size; further: potency means the concentration at half of the fitted maximal effect). The procedure, abridged:
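qHTS antagonist format: PGC/ERR cells, 2k/well, compound in DMSO by pin transfer after 6 h attachment, 18 h treatment at 37 C, One-Glo luminescence read at 30 min.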

A short description of test [9]: qHTS assay to identify small molecule agonists of the estrogen related receptor signaling pathway with the pleiotropic PPARgamma coactivator (PGC) from Tox21 10K library (AID 1224842). Further: nearly all actives have a fitted effect of over 15% in size. In short, it runs like this: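 PGC/ERR reporter cell line, 2,000 cells per well, incubated 6 h at 37 C before 23 nL compound in DMSO was added. After 18 h at 37 C, One-Glo luminescence read following 30 min at room temperature.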

The target in test [10] is Thyrotropin receptor (Homo sapiens) (UniProt P16473). Briefly: qHTS assay to identify small molecule agonists of the thyroid stimulating hormone receptor (TSHR) signaling pathway (AID 1224843; calls by dose curve; further: nearly all actives have a fitted effect of over 45% in size). In short, it runs like this: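 Steps: seed 800 TSHR-HEK293 cells per well; add test compound and hold 30 min at ambient temperature; dispense cAMP-d2 then anti-cAMP cryptate; incubate 1 h at ambient; measure fluorescence intensity.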

Records with an inconclusive call do not appear. Activity calls are given as the source filed them. Unless noted, the call rests on the fitted dose curve; in most records, active means well fitted curve in the direction sought with a large enough effect in the repeat runs; inconclusive means weak or mixed curves; inactive means no such curve, though single readings can be large; an effect the other way counts as inactive or inconclusive.

Sequence of Luciferin 4-monooxygenase (Photinus pyralis) (P08659 whole entry, looked up): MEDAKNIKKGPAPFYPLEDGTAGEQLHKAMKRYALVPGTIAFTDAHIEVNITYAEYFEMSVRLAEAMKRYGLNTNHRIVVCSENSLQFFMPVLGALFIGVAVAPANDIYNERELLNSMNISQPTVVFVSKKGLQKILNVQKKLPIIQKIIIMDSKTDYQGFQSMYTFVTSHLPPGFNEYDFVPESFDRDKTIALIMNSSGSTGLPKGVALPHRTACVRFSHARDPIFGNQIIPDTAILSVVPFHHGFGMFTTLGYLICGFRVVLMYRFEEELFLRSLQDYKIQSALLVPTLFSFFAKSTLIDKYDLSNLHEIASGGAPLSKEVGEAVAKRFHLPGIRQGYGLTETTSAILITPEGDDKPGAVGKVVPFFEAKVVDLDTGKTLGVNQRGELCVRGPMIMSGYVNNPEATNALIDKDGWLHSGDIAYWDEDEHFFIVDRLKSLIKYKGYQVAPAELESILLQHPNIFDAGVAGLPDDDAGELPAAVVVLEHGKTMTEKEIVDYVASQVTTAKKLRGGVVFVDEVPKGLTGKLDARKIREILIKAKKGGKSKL
Sequence of Nuclear receptor subfamily 1 group I member 3 (Homo sapiens) (Q14994 whole entry, looked up): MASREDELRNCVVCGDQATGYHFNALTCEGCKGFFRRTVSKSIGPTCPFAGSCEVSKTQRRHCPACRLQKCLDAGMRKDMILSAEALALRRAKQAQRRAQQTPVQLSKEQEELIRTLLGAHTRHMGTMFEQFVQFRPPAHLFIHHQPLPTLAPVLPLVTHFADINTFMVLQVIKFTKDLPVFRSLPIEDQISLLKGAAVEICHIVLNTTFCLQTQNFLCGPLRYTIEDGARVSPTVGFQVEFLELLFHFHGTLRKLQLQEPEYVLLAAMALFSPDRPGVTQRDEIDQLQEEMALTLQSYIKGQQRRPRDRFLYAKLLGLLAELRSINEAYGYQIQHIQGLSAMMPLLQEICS
Sequence of Thyrotropin receptor (Homo sapiens) (P16473 whole entry, looked up): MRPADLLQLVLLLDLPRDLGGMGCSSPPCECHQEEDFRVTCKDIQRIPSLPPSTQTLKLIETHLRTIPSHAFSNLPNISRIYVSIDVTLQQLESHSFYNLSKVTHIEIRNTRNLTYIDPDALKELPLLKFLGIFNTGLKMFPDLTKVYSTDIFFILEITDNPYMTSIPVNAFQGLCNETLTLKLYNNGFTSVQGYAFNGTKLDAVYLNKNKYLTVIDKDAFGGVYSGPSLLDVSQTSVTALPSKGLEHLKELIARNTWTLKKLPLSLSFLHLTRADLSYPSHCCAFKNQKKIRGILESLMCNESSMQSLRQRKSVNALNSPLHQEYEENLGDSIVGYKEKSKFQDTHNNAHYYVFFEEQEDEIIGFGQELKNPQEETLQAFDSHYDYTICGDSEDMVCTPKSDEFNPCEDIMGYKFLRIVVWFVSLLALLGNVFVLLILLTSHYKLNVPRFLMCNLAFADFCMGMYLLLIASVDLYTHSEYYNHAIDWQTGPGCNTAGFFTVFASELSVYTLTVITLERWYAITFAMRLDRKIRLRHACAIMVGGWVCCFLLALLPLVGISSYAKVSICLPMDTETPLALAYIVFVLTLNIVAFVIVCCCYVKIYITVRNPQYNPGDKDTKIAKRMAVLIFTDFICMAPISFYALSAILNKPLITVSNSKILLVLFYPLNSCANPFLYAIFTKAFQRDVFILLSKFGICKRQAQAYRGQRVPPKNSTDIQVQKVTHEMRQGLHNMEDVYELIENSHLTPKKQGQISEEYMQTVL

In the case of `OC1(c2ccccc2)CCNCC1`, the Potency entry in test [1], in test [2], in [3], in test [4], in test [5] and in test [6] was “inactive” throughout. The Potency entry in test [7], in [8], in [9] and in test [10] was “inactive” throughout.
Take `CCOC(=O)C1=C(C)NC(C)=C(C(=O)OC)C1c1cccc(Cl)c1Cl` (configuration not stated): the Potency entry in [1], in [2], in test [3], in test [4], in test [5] and in test [6] was “inactive” throughout. In addition, the Potency result in [7], in test [8], in test [9] and in test [10] was “inactive” each time.
Regarding `O=C(O)c1ccc(OCCCOc2ccc(C(=O)O)cc2)cc1`, the Potency result in [1], in test [2], in test [3], in [4], in [5] and in test [6] was “inactive” in each case. Besides, the Potency result in [7], in [8], in test [9] and in test [10] was “inactive” each time.
Regarding `CCCCCC[C@@H](O)C/C=C\CCCCCCCC(=O)O`, the Potency entry in test [1], in test [2], in test [3], in [4], in test [5] and in [6] was “inactive” each time. Also, the Potency result in test [7], in test [8], in [9] and in test [10] was “inactive” in each case.
For `c1ccc(C[n+]2cccc3ccccc32)cc1`, the Potency result in test [1], in test [2], in test [3], in test [4], in test [5] and in test [6] was “inactive” each time. For the same compound, the Potency entry in [7], in test [9] and in test [10] was “inactive” each time. Also, in [8], the Potency was 24.3 µM (active).
Turning to `N#CCc1ccc(Cl)cc1Cl`, the Potency entry in test [1], in test [2], in test [3], in [4], in test [5] and in test [6] was “inactive” throughout. Moreover, the Potency result in test [7], in [8], in test [9] and in test [10] was “inactive” each time.
Regarding `FC(F)(F)c1ccccc1Cl`, the Potency entry in test [1], in test [2], in test [3], in [4], in test [5] and in [6] was “inactive” in each case. For the same compound, the Potency entry in [7], in [8] and in test [9] was “inactive” throughout.
As to `CCN(CC)CCNC(=O)COc1ccc(OC)cc1`, the Potency entry in [1], in [2], in test [3], in [4], in [5] and in test [6] was “inactive” throughout. Also, in test [7], the Potency result is “inactive”.
As for `CCCCCCCCC(CCCCCC)C(=O)O` (configuration not stated), the Potency entry in test [1], in [2], in test [3], in test [4], in test [5] and in test [6] was “inactive” each time. Moreover, the Potency entry in test [7], in [8], in test [9] and in test [10] was “inactive” each time.
On to `CC1=C(Br)C(=O)C(Br)=C/C1=C(/c1ccccc1S(=O)(=O)O)c1cc(Br)c(O)c(Br)c1C`, for which the Potency was 18.6 µM (active) in test [1]; 19.2 µM (active) in [2]; 18.6 µM (active) in test [3]; 33 µM (active) in test [4]; 18.6 µM (active) in test [5]; 18.6 µM (active) in [7]. Also, the Potency in [8] was 16.5 µM (active). For the same compound, the Potency result in [6] and in test [9] was “inactive” in each case.
Consider `CC(CN(C)C)C(C)(O)Cc1ccc(Cl)cc1` (configuration not stated), for which the Potency entry in [1], in [2], in test [3], in test [4], in [5] and in test [6] was “inactive” each time. The Potency result in test [7], in test [8], in test [9] and in test [10] was “inactive” throughout.
As for `CC(C)COCC(CN(Cc1ccccc1)c1ccccc1)N1CCCC1` (configuration not stated), the Potency in [1] was 26.6 µM (active); in [3], 29.8 µM (active); in test [4], 29.8 µM (active); in test [5], 18.8 µM (active); in [7], 29.8 µM (active). In addition, the Potency result in test [2] and in test [6] was “inactive” in each case.
As to `CCCCCCCC/C=C\CCCCCCCCCCCC(=O)O`, the Potency result in test [1], in test [2], in [3], in test [4], in test [5] and in test [6] was “inactive” in each case. In addition, the Potency entry in test [7] is “inactive”.
On to `CC1(C)[C@H](C(=O)O)N2C(=O)C[C@H]2S1(=O)=O`, for which the Potency result in test [1], in test [2], in test [3], in test [4], in [5] and in test [6] was “inactive” each time. Besides, the Potency result in test [7], in [8] and in [9] was “inactive” throughout.
For the compound `CC(CO)CO`, the Potency entry in [1], in test [2], in test [3], in [4], in [5] and in test [6] was “inactive” each time. Besides, the Potency entry in test [7], in [8], in test [9] and in [10] was “inactive” each time.
For `CCC(=O)C1CC(C(C)C)CC=C1C` (configuration not stated), the Potency entry in test [1], in test [2], in test [3], in [4], in test [5] and in test [6] was “inactive” throughout. Besides, the Potency result in test [7], in test [8] and in test [9] was “inactive” each time.
`C=C1c2cccc(O)c2C(O)=C2C(=O)[C@]3(O)C(O)=C(C(N)=O)C(=O)[C@@H](N(C)C)[C@@H]3[C@@H](O)[C@H]12`: the Potency result in [1], in test [2], in test [3], in test [4], in test [5] and in [6] was “inactive” in each case. Further, the Potency result in test [7], in [8] and in [9] was “inactive” in each case.
Turning to `CC/C=C1/OC(=O)c2ccccc21`, the Potency result in test [1], in test [2], in test [3], in test [4], in test [5] and in test [6] was “inactive” throughout. Moreover, the Potency entry in test [7], in [8] and in test [9] was “inactive” in each case.
Turning to `CCCCCCC(C)(C)C(=O)O`, the Potency entry in test [1], in test [2], in [3], in test [4], in [5] and in [6] was “inactive” in each case. Also, the Potency entry in test [7], in test [8], in test [9] and in test [10] was “inactive” throughout.
For `C=C(C)C(=O)OCCOCCOC(=O)C(=C)C`, the Potency entry in [1], in [2], in [3], in test [4], in test [5] and in [6] was “inactive” in each case. Further, the Potency result in test [7], in test [8] and in [9] was “inactive” in each case.
In the case of `CC(C)(C)C(=O)C(=O)O`, the Potency result in [1], in [2], in test [3], in [4], in test [5] and in [6] was “inactive” in each case. For the same compound, the Potency entry in [7] is “inactive”.
Turning to `CC(C)=CC(=O)C=C(C)C`, the Potency result in test [1], in [2], in test [3], in test [4], in [5] and in test [6] was “inactive” each time. Moreover, the Potency entry in test [7], in [8], in test [9] and in test [10] was “inactive” throughout.
Regarding `CN1CCCN=C1COC(=O)C(O)(c1ccccc1)C1CCCCC1` (configuration not stated), the Potency entry in test [1], in [2], in test [3], in test [4], in [5] and in [6] was “inactive” throughout. Moreover, the Potency result in test [7], in test [8] and in test [9] was “inactive” each time.
`O=C1CCCCCCCCCCOCCCCO1`: the Potency result in test [1], in test [2], in test [3], in test [4], in [5] and in [6] was “inactive” each time. Besides, the Potency result in [7] is “inactive”.
